Results filed as inconclusive are left out. A call without a number means that no potency is given here. The source made the active and inactive calls. Unless noted, calls come from the whole dose curve; as a rule, active = well fitted curve in the direction sought with a large enough effect in the repeat runs; inconclusive = weak or mixed curves; inactive = no such curve, though single readings can be large; an effect the other way counts as inactive or inconclusive.
What was measured:
[1] = qHTS assay to identify small molecule antagonists of the estrogen related receptor (ERR) signaling pathway (AID 1224819; note: nearly all actives have a fitted effect of over 50% in size; note: potency is the fitted concentration of half-maximal effect)
Outline: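 Luminescence readout (One-Glo, 30 min, RT) of ERR cell line after 18 h compound exposure at 37 C; cells seeded 2,000/well, pre-incubated 6 h, compounds pinned from DMSO stocks.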

[2] = system: estrogen-related receptor alpha (ERRalpha) with PGC-1alpha coactivator, human; assay: qHTS assay to identify small molecule antagonists of the estrogen related receptor signaling pathway with the pleiotropic PPARgamma coactivator (PGC) (AID 1224821; calls by dose curve; note: nearly all actives have a fitted effect of over 50% in size; note: potency is the fitted concentration of half-maximal effect)
Outline: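 PGC/ERR reporter cells; 6 h pre-incubation 37 C/5% CO2; pin-tool compound in DMSO, 18 h 37 C; One-Glo added, 30 min RT; luminescence read. qHTS antagonist mode.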

[3] = qHTS assay to identify small molecule antagonists of the estrogen related receptor signaling pathway with the pleiotropic PPARgamma coactivator (PGC) cell viability counter screen (AID 1224822; note: potency is the fitted concentration of half-maximal effect;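 note: viability read after 17.5 h compound exposure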)
Outline: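 Fluorescence read-out of CellTiter-Fluor after 30 min at 37 C; PGC/ERR cells, 2,000 per well, had been exposed to DMSO-dissolved compounds for 17.5 h following a 6 h pre-incubation.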

[4] = qHTS assay to identify small molecule agonists of the estrogen related receptor signaling pathway with the pleiotropic PPARgamma coactivator (PGC) (AID 1224823); note: potency is the fitted concentration of half-maximal effect
Outline: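 Luminescence readout (One-Glo, 30 min RT) from PGC/ERR cell line treated 18 h at 37 C with pin-tool-delivered DMSO compound solutions; cells plated 6 h before dosing. Quantitative HTS format.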

[5] = qHTS assay to identify small molecule agonists of the estrogen related receptor (ERR) signaling pathway (AID 1224820)
Outline: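 Luminescence readout (One-Glo, 30 min RT) from NTP-supplied ERR cell line exposed to compounds for 18 h at 37 C. Cells seeded 2,000 per well and pre-incubated 6 h before pin-tool compound transfer.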

With `C[C@H](NC(=O)/C(C#N)=C/c1ccc(O)c(O)c1)c1ccccc1` as the compound, how does the Potency [1] read?
The Potency was “inactive”.

What about the Potency [2] of the same compound?
Its Potency is “inactive”.

And the Potency [3]?
Its Potency is “inactive”.

What about the Potency [4] of the same compound?
Its Potency is “inactive”.

For `CC(C)(C)c1cc(/C=C(\C#N)C(N)=S)cc(C(C)(C)C)c1O`, which Potency [1] is on record?
The Potency was 2.46 µM (active).

What about the Potency [2] of the same compound?
Its Potency is 2.11 µM (active).

And the Potency [4]?
The Potency was “inactive”.

Which results are given for `CCC(NC(C)C)C(O)c1ccc(O)c(O)c1` (centres undefined)?
Potency [1]: inactive; Potency [2]: inactive; Potency [3]: inactive; Potency [4]: inactive

For `CNC(=O)c1cc2c(cn1)[nH]c1ccccc12`, which Potency [1] is on record?
The Potency was “inactive”.

What about the Potency [2] of the same compound?
The Potency was “inactive”.

And the Potency [3]?
Its Potency is “inactive”.

What about the Potency [4] of the same compound?
Its Potency is “inactive”.

Which Potency [1] does the source give for `O=C(O)c1cc([N+](=O)[O-])ccc1NCCCc1ccccc1` here?
Its Potency is “inactive”.

And the Potency [2]?
Its Potency is “inactive”.

And the Potency [4]?
Its Potency is “inactive”.

What does the source list for `N[C@H](C(=O)O)[C@H](Cc1ccccc1)C(=O)O`?
Potency [1]: inactive; Potency [2]: inactive; Potency [3]: inactive; Potency [4]: inactive

With `CN1Cc2sccc2C(c2ccc(O)c(O)c2)C1` (centres undefined) as the compound, how does the Potency [1] read?
The Potency was “inactive”.

And the Potency [2]?
Its Potency is “inactive”.

What about the Potency [3] of the same compound?
Its Potency is “inactive”.

And the Potency [4]?
Its Potency is “inactive”.

For `NCC1OC(OC2C(O)[C@@H](OC3C(O)C(N)CC(N)C3OC3OC(CO)C(O)C(O)C3N)O[C@@H]2CO)C(N)C(O)C1O` (some centres undefined), which Potency [1] is on record?
The Potency was “inactive”.

What about the Potency [2] of the same compound?
The Potency was “inactive”.

What about the Potency [3] of the same compound?
The Potency was “inactive”.

And the Potency [4]?
The Potency was “inactive”.

Which Potency [1] does the source give for `Cc1ccc([N+](=O)[O-])cc1S(=O)(=O)N(C)C` here?
Its Potency is “inactive”.

What about the Potency [2] of the same compound?
The Potency was “inactive”.

And the Potency [3]?
Its Potency is “inactive”.

And the Potency [4]?
Its Potency is “inactive”.

What does the source list for `COc1cc(/C=C(\C#N)C(=O)c2ccc(O)c(O)c2)cc(I)c1O`?
Potency [1]: inactive; Potency [2]: inactive; Potency [3]: inactive; Potency [4]: inactive

Which results are given for `CN(C)CCCC1(c2ccc(F)cc2)OCc2cc(C#N)ccc21` (centres undefined)?
Potency [1]: inactive; Potency [2]: inactive; Potency [3]: inactive; Potency [4]: inactive

Which Potency [1] does the source give for `Cc1cccc(-c2[nH]c(C(C)(C)C)nc2-c2ccc3nccnc3c2)n1` here?
The Potency was 10.2 µM (active).

And the Potency [2]?
The Potency was 6.94 µM (active).

What about the Potency [3] of the same compound?
The Potency was 8.1 µM (active).

What about the Potency [4] of the same compound?
The Potency was “inactive”.

For `CN(C)CCCc1cc(C(=O)Nc2ccc(-c3ccncc3)cc2)ccc1O`, which Potency [1] is on record?
The Potency was “inactive”.

What about the Potency [2] of the same compound?
The Potency was “inactive”.

What about the Potency [3] of the same compound?
Its Potency is “inactive”.

And the Potency [4]?
The Potency was “inactive”.

Which results are given for `NC(N)=NC(N)=Nc1cccc(Cl)c1`?
Potency [1]: inactive; Potency [2]: inactive; Potency [3]: inactive; Potency [4]: inactive

With `O=C(O)c1cc2cc(F)ccc2[nH]1` as the compound, how does the Potency [1] read?
Its Potency is “inactive”.

And the Potency [2]?
Its Potency is “inactive”.

And the Potency [3]?
The Potency was “inactive”.

And the Potency [4]?
Its Potency is “inactive”.

With `C[C@H](Cc1ccccc1)Nc1ncnc2c1ncn2[C@@H]1O[C@H](CO)C(O)[C@H]1O` (some centres undefined) as the compound, how does the Potency [1] read?
The Potency was “inactive”.

What about the Potency [2] of the same compound?
The Potency was “inactive”.

What about the Potency [3] of the same compound?
The Potency was “inactive”.

And the Potency [4]?
The Potency was 10.2 µM (active).

Which results are given for `NS(=O)(=O)c1cccc2c1c([N+](=O)[O-])cc1nc(O)c(O)nc12`?
Potency [1]: inactive; Potency [2]: inactive; Potency [3]: inactive; Potency [4]: inactive

With `COc1cc(C(O)C(=O)O)ccc1O` (centres undefined) as the compound, how does the Potency [1] read?
Its Potency is “inactive”.

What about the Potency [2] of the same compound?
The Potency was “inactive”.

What about the Potency [3] of the same compound?
Its Potency is “inactive”.

And the Potency [4]?
The Potency was “inactive”.

For `CCCN(CC1CC1)c1nc(C)nc(Nc2c(Cl)cc(Cl)cc2Cl)c1Cl`, which Potency [1] is on record?
The Potency was “inactive”.

What about the Potency [3] of the same compound?
Its Potency is “inactive”.

What about the Potency [4] of the same compound?
Its Potency is “inactive”.

Which Potency [1] does the source give for `S=C(S)OC1CC2CC1C1CCCC21` (centres undefined) here?
Its Potency is “inactive”.

And the Potency [2]?
The Potency was “inactive”.

And the Potency [3]?
The Potency was “inactive”.

And the Potency [4]?
Its Potency is “inactive”.

For `CC[N+](CC)(CC)CC(=O)Nc1c(C)cccc1C`, which Potency [1] is on record?
The Potency was “inactive”.

What about the Potency [2] of the same compound?
The Potency was “inactive”.

What about the Potency [3] of the same compound?
The Potency was “inactive”.

What about the Potency [4] of the same compound?
Its Potency is “inactive”.

With `C=C1C(=O)O[C@@H]2[C@H]3O[C@]3(C)CCC=C(C)CC[C@@H]12` as the compound, how does the Potency [1] read?
The Potency was “inactive”.

Which Potency [1] does the source give for `O=C1NC(=O)/C(=C/c2ccc3nccnc3c2)S1` here?
The Potency was “inactive”.

Which results are given for `COc1ccccc1N1CCN(CCN(C(=O)c2ccc(F)cc2)c2ccccn2)CC1`?
Potency [5]: inactive; Potency [2]: inactive; Potency [3]: inactive; Potency [4]: inactive

What does the source list for `C[C@@H](CN1CCC(Cc2ccccc2)CC1)[C@@H](O)c1ccc(O)cc1`?
Potency [5]: inactive; Potency [3]: inactive; Potency [4]: inactive

Which results are given for `c1ccc2c(c1)CCC[C@H]2Nc1nc2ccccc2[nH]1`?
Potency [5]: inactive; Potency [2]: inactive; Potency [3]: inactive; Potency [4]: inactive

Which Potency [5] does the source give for `O=[N+]([O-])c1ccc2c(c1)S(=O)(=O)C=C2` here?
The Potency was “inactive”.

And the Potency [3]?
Its Potency is 11.4 µM (active).

For `N=C(N)c1ccc(N)cc1`, which Potency [5] is on record?
The Potency was “inactive”.

What about the Potency [3] of the same compound?
The Potency was “inactive”.

What about the Potency [4] of the same compound?
Its Potency is “inactive”.

Which results are given for `CC(C)(C)c1ccc(/C=C/C(=O)Nc2ccc3c(c2)OCCO3)cc1`?
Potency [5]: inactive; Potency [2]: inactive; Potency [3]: inactive; Potency [4]: inactive

Which Potency [5] does the source give for `CN1CCCC1CCOC(C)(c1ccccc1)c1ccc(Cl)cc1` (centres undefined) here?
Its Potency is “inactive”.

What about the Potency [2] of the same compound?
The Potency was “inactive”.

And the Potency [4]?
The Potency was “inactive”.

Which Potency [5] does the source give for `Oc1ccc(/C=C/c2ccc(/C=C/c3ccc(O)cc3)c(Br)c2)cc1` here?
The Potency was “inactive”.

What about the Potency [2] of the same compound?
Its Potency is “inactive”.

What about the Potency [4] of the same compound?
Its Potency is “inactive”.

— PubChem BioAssay (Tox21)
